Test results as given in the supplement of paper PMC9262897, “Low-cost anti-mycobacterial drug discovery using engineered E. coli” (Nature Communications, 2022).
Structures can show the parent of a compound that is named as a salt. ± gives the standard deviation of the averaged measurements.

Assays:
Assay in all cases: growth (OD600 after 10 h); higher = more growth (less inhibition)
[1] = test system: E. coli TESEC Alr+ wild-type control; settings: compound 0.1 mM; raw OD600 reference: median of DMSO wells 0.241, cell-free background 0.041
Protocol: (§1)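 TESEC Mtb Alr E. coli, or the Alr+ wild-type control, in 384-well plates with Prestwick library compounds at 0.1 mM and 1% DMSO, across arabinose induction levels of 1E3 to 1E7 nM. Growth is read as OD600 after 10 h at 37 °C in triplicate biological replicates.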

[2] = test system: E. coli TESEC Mtb Alr; settings: compound 0.1 mM
Protocol: as §1

[3] = test system: E. coli TESEC Mtb Asd; settings: compound 0.1 mM
Protocol: (§2)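 TESEC E. coli strains in which the native enzyme is deleted and replaced by arabinose-inducible Mtb Asd, DapB, CysH or TrpD, each grown in its selective medium. Strains were screened against the Prestwick library at 0.1 mM and 1% DMSO in 384-well format at low and high arabinose induction. Growth is read as OD600 after 10 h in triplicate.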

[4] = test system: E. coli TESEC Mtb DapB; settings: compound 0.1 mM
Protocol: as §2

[5] = test system: E. coli TESEC Alr+ wild-type control; settings: compound 0.1 mM; raw OD600 reference: median of DMSO wells 0.49, cell-free background 0.052
Protocol: (§3)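 TESEC Mtb Alr E. coli (ΔaraC ΔtolC ΔentC Δalr ΔdadX, arabinose-inducible Mtb Alr) or the Alr+ wild-type control strain, grown in defined M9-fructose medium without D-alanine in 96-well plates with Prestwick library compounds at 0.1 mM and 1% DMSO. Low Alr induction is 0.1 µM arabinose and high induction is 10 mM arabinose.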

[6] = test system: E. coli TESEC Mtb Alr; settings: compound 0.1 mM; remark: listed apart in the source
Protocol: as §3

[7] = arabinose 1000 nM, raw OD600 reference: median of DMSO wells 0.294, cell-free background 0.041
[8] = arabinose 10000 nM, raw OD600 reference: median of DMSO wells 0.264, cell-free background 0.041
[9] = arabinose 100000 nM, raw OD600 reference: median of DMSO wells 0.201, cell-free background 0.041
[10] = arabinose 1000000 nM, raw OD600 reference: median of DMSO wells 0.193, cell-free background 0.041
[11] = arabinose 10000000 nM, raw OD600 reference: median of DMSO wells 0.146, cell-free background 0.041
[12] = arabinose induction (level): High, raw OD600 reference: median of DMSO wells 0.331, cell-free background 0.041
[13] = arabinose induction (level): Low, raw OD600 reference: median of DMSO wells 0.417, cell-free background 0.041
[14] = arabinose induction (level): High, raw OD600 reference: median of DMSO wells […], cell-free background 0.041
[15] = arabinose induction (level): Low, raw OD600 reference: median of DMSO wells 0.227, cell-free background 0.041
[16] = arabinose 100 nM, raw OD600 reference: median of DMSO wells 0.413, cell-free background 0.052
[17] = arabinose 10000000 nM, raw OD600 reference: median of DMSO wells […], cell-free background 0.052

Row | Compound | growth [1] | growth [2, 7] | growth [2, 8] | growth [2, 9] | growth [2, 10] | growth [2, 11] | growth [3, 12] | growth [3, 13] | growth [4, 14] | growth [4, 15] | growth [5] | growth [6, 16] | growth [6, 17]
1 | CCC1(c2ccccc2)NC(=O)N(C)C1=O (configuration not stated) [Mephenytoin] | 0.249 ± 0.0037 | 0.299 ± 0.0081 | 0.287 ± 0.011 | 0.201 ± 0.014 | 0.204 ± 0.013 | 0.152 ± 0.0052 | 0.235 ± 0.029 | 0.328 ± 0.072 | 0.184 ± 0.013 | 0.24 ± 0.037 | 0.501 ± 0.091 | 0.427 ± 0.0055 | 0.31 ± 0.011
2 | COc1cc2nc(N3CCN(C(=O)c4ccco4)CC3)nc(N)c2cc1OC [Prazosin hydrochloride] | 0.242 ± 0.0066 | 0.319 ± 0.019 | 0.239 ± 0.0065 | 0.185 ± 0.008 | 0.147 ± 0.015 | 0.226 ± 0.0067 | 0.263 ± 0.09 | 0.348 ± 0.091 | 0.247 ± 0.023 | 0.285 ± 0.029 | 0.498 ± 0.007 | 0.399 ± 0.013 | 0.3092 ± 0.0026
3 | CN1C(=O)OC(C)(C)C1=O [Trimethadione] | 0.242 ± 0.0071 | 0.283 ± 0.0076 | 0.269 ± 0.012 | 0.202 ± 0.014 | 0.185 ± 0.0082 | 0.1382 ± 0.00081 | 0.297 ± 0.098 | 0.409 ± 0.037 | 0.193 ± 0.0086 | 0.229 ± 0.042 | 0.553 ± 0.073 | 0.423 ± 0.011 | 0.344 ± 0.02
4 | CCN(CC)C(=S)SSC(=S)N(CC)CC [Disulfiram] | 0.278 ± 0.0078 | 0.197 ± 0.027 | 0.115 ± 0.0063 | 0.161 ± 0.014 | 0.0709 ± 0.0023 | 0.06003 ± 0.00047 | 0.192 ± 0.028 | 0.33 ± 0.034 | 0.161 ± 0.013 | 0.211 ± 0.01 | 0.443 ± 0.066 | 0.23 ± 0.093 | 0.146 ± 0.008
5 | CCCCCCCCCCCCCCCC[N+](C)(C)CCN(Cc1ccc(OC)cc1)c1ncccn1 [Thonzonium bromide] | 0.0453 ± 0.0014 | 0.08477 ± 0.00045 | 0.0958 ± 0.0043 | 0.0909 ± 0.0047 | 0.0447 ± 0.003 | 0.0932 ± 0.0021 | 0.0571 ± 0.0024 | 0.059 ± 0.0013 | 0.05637 ± 0.00046 | 0.0589 ± 0.002 | 0.0464 ± 0.00035 | 0.226 ± 0.15 | 0.112 ± 0.01
6 | CC1(C)S[C@@H]2[C@H](NC(=O)[C@H](N)c3ccccc3)C(=O)N2[C@H]1C(=O)O [Ampicillin trihydrate] | 0.235 ± 0.0072 | 0.279 ± 0.011 | 0.253 ± 0.013 | 0.189 ± 0.024 | 0.1927 ± 0.0013 | 0.145 ± 0.0022 | 0.388 ± 0.056 | 0.394 ± 0.066 | 0.205 ± 0.013 | 0.256 ± 0.051 | 0.479 ± 0.038 | 0.4271 ± 0.0036 | 0.338 ± 0.0045
7 | C[C@@H]1CCC[C@H](C)N1NC(=O)c1ccc(Cl)c(S(N)(=O)=O)c1 [Clopamide] | 0.235 ± 0.0084 | 0.294 ± 0.02 | 0.251 ± 0.0061 | 0.217 ± 0.022 | 0.173 ± 0.0061 | 0.135 ± 0.002 | 0.283 ± 0.036 | 0.354 ± 0.031 | 0.199 ± 0.01 | 0.225 ± 0.0079 | 0.581 ± 0.048 | 0.419 ± 0.011 | 0.345 ± 0.015
8 | CN(Cc1cnc2nc(N)nc(N)c2n1)c1ccc(C(=O)N[C@@H](CCC(=O)O)C(=O)O)cc1 [Methotrexate] | 0.225 ± 0.0067 | 0.285 ± 0.011 | 0.244 ± 0.013 | 0.195 ± 0.011 | 0.155 ± 0.0048 | 0.144 ± 0.002 | 0.24 ± 0.055 | 0.359 ± 0.022 | 0.2 ± 0.0058 | 0.254 ± 0.022 | 0.102 ± 0.0015 | 0.277 ± 0.14 | 0.126 ± 0.0066
9 | C[C@H]1O[C@H](O[C@H]2[C@H](O)[C@@H](O)[C@@H](O[C@@H]([C@H](O)[C@@H](O)C=O)[C@H](O)CO)O[C@@H]2CO)[C@H](O)[C@@H](O)[C@@H]1N[C@H]1C=C(CO)[C@@H](O)[C@H](O)[C@H]1O [Acarbose] | 0.261 ± 0.0036 | 0.313 ± 0.0078 | 0.25 ± 0.005 | 0.244 ± 0.0037 | 0.182 ± 0.0045 | 0.145 ± 0.013 | 0.322 ± 0.026 | 0.476 ± 0.036 | 0.196 ± 0.018 | 0.236 ± 0.037 | 0.458 ± 0.0055 | 0.396 ± 0.013 | 0.3792 ± 0.0032
10 | Nc1nc(Cl)nc2c1ncn2[C@H]1C[C@H](O)[C@@H](CO)O1 [Cladribine] | 0.263 ± 0.14 | 0.165 ± 0.0084 | 0.0701 ± 0.0033 | 0.118 ± 0.018 | 0.0623 ± 0.0011 | 0.07457 ± 0.00035 | 0.409 ± 0.08 | 0.217 ± 0.015 | 0.244 ± 0.046 | 0.209 ± 0.018 | 0.577 ± 0.12 | 0.42 ± 0.0056 | 0.219 ± 0.031
11 | COc1cccc(N(C)C(=S)Oc2ccc3c(c2)CCCC3)n1 [Liranaftate] | 0.213 ± 0.0062 | 0.259 ± 0.0073 | 0.2888 ± 0.0012 | 0.167 ± 0.0063 | 0.1202 ± 0.0011 | 0.149 ± 0.0092 | 0.297 ± 0.025 | 0.426 ± 0.045 | 0.196 ± 0.013 | 0.224 ± 0.0065 | 0.385 ± 0.0054 | 0.407 ± 0.038 | 0.127 ± 0.0031
12 | CO[C@@]1(NC(=O)CSCC#N)C(=O)N2C(C(=O)O)=C(CSc3nnnn3C)CS[C@@H]21 [Cefmetazole sodium salt] | 0.0393 ± 0.0013 | 0.0392 ± 0.0012 | 0.0395 ± 0.00076 | 0.0392 ± 0.0027 | 0.03973 ± 5.8e-05 | 0.03957 ± 0.00025 | 0.0524 ± 0.0042 | 0.0557 ± 0.0072 | 0.0493 ± 0.0012 | 0.0513 ± 0.0023 | 0.0516 ± 0.012 | 0.0461 ± 0.00055 | 0.0549 ± 0.0037
13 | CC(=O)NS(=O)(=O)c1ccc(N)cc1 [Sulfacetamide sodic hydrate] | 0.265 ± 0.006 | 0.313 ± 0.029 | 0.261 ± 0.0078 | 0.237 ± 0.011 | 0.187 ± 0.02 | 0.151 ± 0.0041 | 0.375 ± 0.022 | 0.407 ± 0.063 | 0.188 ± 0.0037 | 0.232 ± 0.048 | 0.486 ± 0.053 | 0.406 ± 0.013 | 0.353 ± 0.018
14 | CN1CCC(=C2c3ccccc3Sc3ccccc32)CC1 [Pimethixene maleate] | 0.0726 ± 0.0016 | 0.0585 ± 0.013 | 0.0419 ± 0.00051 | 0.0556 ± 0.0055 | 0.0414 ± 0.00026 | 0.05003 ± 0.00025 | 0.118 ± 0.028 | 0.161 ± 0.0073 | 0.15 ± 0.011 | 0.223 ± 0.069 | 0.0544 ± 0.0021 | 0.362 ± 0.078 | 0.0659 ± 0.0097
